Experimental data: PubChem BioAssay (NCATS)
Results filed as inconclusive are left out. Calls of active or inactive are those of the source. Calls come from the whole dose curve; as a rule, active = well fitted curve in the direction sought with a large enough effect; inconclusive = small, poorly fitted or top-dose-only effect, or another doubt; inactive = no such curve, though single readings can be large; an effect the other way counts as inactive or inconclusive.

Columns and labels:
[1] = biological target: Glutathione peroxidase 1 (Homo sapiens) (UniProt P07203); assay: Primary qHTS Assay for Inhibitors of Recombinant Selenoprotein Glutathione Peroxidase 1 (GPX1) (AID 1845191); note: nearly all actives have a fitted effect of over 65% in size; for activity, negative = inhibition: % is set by controls: 0 for no effect and ±100 for the full control effect
Sequence of Glutathione peroxidase 1 (Homo sapiens) (P07203 whole entry, looked up): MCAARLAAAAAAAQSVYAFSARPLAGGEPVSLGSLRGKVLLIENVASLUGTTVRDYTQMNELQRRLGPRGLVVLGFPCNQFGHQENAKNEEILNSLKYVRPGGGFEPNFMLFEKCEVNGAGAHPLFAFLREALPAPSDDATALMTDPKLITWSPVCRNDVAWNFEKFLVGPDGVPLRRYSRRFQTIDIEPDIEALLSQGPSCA
Method in brief: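 GR-coupled readout: NADPH consumption tracked by fluorescence, ex 340/em 450 nm, at t=0 and after 15 min at RT. Final mix 10 nM GPX1, 1 mM GSH, 0.5 mM CHP, 0.5 mM NADPH, 100 nM GR, 0.01% BSA, following 30 min enzyme–compound preincubation.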

[2] = biological target: Phospholipid hydroperoxide glutathione peroxidase GPX4 (Homo sapiens) (UniProt P36969); assay: Primary qHTS Assay for Inhibitors of Recombinant Selenoprotein Glutathione Peroxidase 4 (GPX4) (AID 1845192); note: nearly all actives have a fitted effect of over 65% in size; for activity change, negative = inhibition: series mostly up to about 50 µM; % is set by controls: 0 for no effect and ±100 for the full control effect
Sequence of Phospholipid hydroperoxide glutathione peroxidase GPX4 (Homo sapiens) (P36969 whole entry, looked up): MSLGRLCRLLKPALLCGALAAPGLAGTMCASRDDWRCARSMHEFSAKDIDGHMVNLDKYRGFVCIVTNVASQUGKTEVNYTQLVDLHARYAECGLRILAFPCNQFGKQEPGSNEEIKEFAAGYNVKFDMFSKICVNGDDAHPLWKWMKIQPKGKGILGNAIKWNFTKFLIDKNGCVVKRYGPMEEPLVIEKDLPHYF
Method in brief: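 Steps: GPX4 plus compound, 30 min RT; add GR/GSH/NADPH master mix; start with cumene hydroperoxide; read 340/450 nm fluorescence at 0 and 15 min. Finals were 200 nM GPX4, 1 mM GSH, 0.5 mM CHP, 0.5 mM NADPH, 100 nM GR.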

[3] = biological target: Luciferin 4-monooxygenase (Photinus pyralis) (UniProt P08659); assay: Primary firefly luciferase (FLuc) qHTS assay for identification of artifact compounds. (AID 1845220); note: nearly all actives have a fitted effect of over 60% in size;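 for activity change, negative = inhibition: series mostly up to about 54 µM; plate controls were DMSO vehicle for no effect and no enzyme for full effect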
Method in brief: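 D-luciferin and ATP (10 uM each, final) in Tris acetate buffer pH 7.6 were incubated with compounds for 15 min at room temperature. The reaction was started with 10 nM Photinus pyralis luciferase and luminescence read after 5 min. Percent inhibition was fitted to a 4-parameter Hill equation.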

[4] = Primary fluorescence-based thiol-reactive (MSTI) qHTS assay for identification of artifact compounds. (AID 1845221); note: nearly all actives have a fitted effect of over 65% in size; note: potency is the fitted concentration of half-maximal effect;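 for activity change, negative = thiol reactive: series mostly up to about 54 µM; thiol-reactive compounds lower the probe fluorescence signal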
Method in brief: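 Probe: MSTI 4 uM, PBS pH 7.4, 2% DMSO. Incubation 1 h, RT, light-protected. Readout fluorescence 525/598 nm.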

[5] = test system: Nanoluciferase (engineered Oplophorus gracilirostris luciferase); assay: Primary Nanoluciferase (NLuc) qHTS assay for identification of artifact compounds. (AID 1845222);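 note: series mostly up to about 54 µM; 0% = DMSO and -100% = no enzyme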
Method in brief: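 Diluted conditioned medium from NLuc-expressing S16 cells treated with compounds for 15 min at room temperature, then Nano-Glo substrate added; luminescence read after 5 min. Percent inhibition versus no-enzyme and DMSO controls fitted to 4-parameter Hill equation.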

[6] = Primary redox qHTS assay for identification of artifact compounds. (AID 1845223);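 note: 0% = DMSO and 100% = reference compound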
Method in brief: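 Redox-cycling detection via DTT (250 uM final) oxidation coupled to Amplex Red (25 uM)/HRP (250 mU/mL) in HBSS. 15 min preincubation plus 30 min after DTT, room temperature. Ex/Em 525/598 nm; 4-parameter Hill fit against DMSO and 10 uM DA3003.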

O=C(/C=C/c1ccc(O)cc1)N[C@@H](Cc1ccc(O)cc1)C(=O)O
active: Potency [4] 7.36 µM
inactive: Potency [1] | Potency [2] | Potency [3] | Potency [5] | Potency [6]

CC(C)(C)OC(=O)N1CCC(OCc2nc(-c3ccncc3)no2)CC1
inactive: Potency [1] | Potency [2] | Potency [3] | Potency [4] | Potency [5] | Potency [6]

CO[C@H]1/C=C/[C@@](C)(O)/C=C/C(=O)O[C@H](C)[C@@H](C)CC/C=C/1C
inactive: Potency [1] | Potency [2] | Potency [3] | Potency [4] | Potency [5] | Potency [6]

C/C=C(\C)C(=O)O[C@@H]1CC2[C@@H](CC=C3C[C@@H](O[C@H]4C[C@H](OC)[C@H](O[C@H]5C[C@H](OC)[C@H](O[C@@H]6O[C@H](C)[C@@H](O[C@H]7C[C@H](OC)[C@H](O[C@@H]8O[C@H](CO)[C@@H](O)[C@H](O)[C@H]8O)[C@@H](C)O7)[C@H](OC)[C@H]6O)[C@@H](C)O5)[C@@H](C)O4)CC[C@@]32C)[C@@]2(O)CC[C@H](C(C)=O)[C@@]12C (stereo partly drawn)
inactive: outcome [1] inactive [at 9.52 µM] | activity change, negative = inhibition [2] -6.94% [at 9.73 µM] | outcome [3] inactive [at 11.6 µM] | activity change, negative = thiol reactive [4] 14.5% [at 11.5 µM] | activity, negative = inhibition [5] 2.98% [at 11.6 µM] | redox activity (% of DA3003) [6] -4.24% [at 11.5 µM]

CCCN1CCC(c2cccc(S(C)(=O)=O)c2)CC1
inactive: Potency [1] | Potency [2] | Potency [3] | Potency [4] | Potency [5] | Potency [6]

Cc1cccc(Oc2cnc(=O)[nH]c2)c1
inactive: Potency [1] | Potency [2] | Potency [3] | Potency [4] | Potency [5] | Potency [6]

C[C@@H]1C[C@H]2O[C@@H]2/C=C\C=C\C(=O)Cc2c(Cl)c(O)cc(O)c2C(=O)O1
inactive: Potency [1] | Potency [2] | activity change, negative = inhibition [3] -8.64% [at 11.6 µM] | activity change, negative = thiol reactive [4] -4.56% [at 11.5 µM] | activity, negative = inhibition [5] -2.67% [at 11.6 µM] | redox activity (% of DA3003) [6] 4.19% [at 11.5 µM]

O=C(O)/C=C/c1cc2c(cc1O[C@@H]1O[C@H](CO)[C@@H](O)[C@H](O)[C@H]1O)OCO2
inactive: Potency [1] | Potency [2] | Potency [3] | Potency [4] | Potency [5] | Potency [6]

CCOc1ccc2nc(SCCN3CCOCC3)[nH]c2c1
inactive: Potency [1] | Potency [2] | Potency [3] | Potency [4] | Potency [5] | Potency [6]

CC1=CC2/C=C(\C)CC[C@@H](O)[C@@H](O)[C@@H]3O[C@@H]3C(=O)[C@]23C(=O)N[C@@H](CC(C)C)[C@@H]3[C@@H]1C (stereo partly drawn)
inactive: Potency [1] | Potency [2] | Potency [3] | Potency [4] | Potency [5] | Potency [6]

CC(=O)/C=C/[C@H]1[C@](C)(O)[C@@H](O)[C@H](OC(C)=O)C2C(C)(C)CCC[C@@]21C (stereo partly drawn)
inactive: Potency [1] | Potency [2] | Potency [3] | Potency [4] | Potency [5] | Potency [6]

COc1ccc(CCC(=O)c2c(O)cc(O)cc2O[C@@H]2O[C@H](CO)[C@@H](O)[C@H](O)[C@H]2O)cc1
inactive: Potency [1] | Potency [2] | Potency [3] | Potency [5] | Potency [6]
active: Potency [4] 10.3 µM

O=C(CCc1nnc2n(Cc3ccc(Cl)cc3)c(=O)c3ccccc3n12)NCCC1=CCCCC1
inactive: Potency [1] | Potency [2] | Potency [3] | Potency [4] | Potency [5] | Potency [6]

CC(=O)C1=CCC2C3CCC4CC(O[C@@H]5O[C@H](CO)[C@@H](O[C@@H]6O[C@@H](C)[C@H](O)[C@@H](O)[C@H]6O)[C@H](O)[C@H]5O[C@@H]5O[C@H](CO)[C@@H](O)[C@H](O)[C@H]5O)CCC4(C)C3CCC12C (stereo partly drawn)
inactive: Potency [1] | Potency [2] | Potency [3] | Potency [4] | Potency [5] | Potency [6]

Cc1[nH]nc(C(F)(F)F)c1Cc1sc2c(c1C(=O)N1C[C@](C)(O)CO1)c(=O)n(C)c(=O)n2C(C)C
inactive: Potency [1] | Potency [2] | Potency [3] | Potency [4] | Potency [5] | Potency [6]

CC1(C)CC2C(C1)C(C)(O)C13CC1(COC3=O)C2O (stereo not drawn)
inactive: Potency [1] | Potency [2] | Potency [3] | Potency [4] | Potency [5] | Potency [6]

C=C1C(=O)O[C@@H]2[C@H]1CCC(C)=C1CCC(=O)O[C@]12C
active: Potency [4] 18.9 µM
inactive: Potency [1] | Potency [2] | Potency [3] | Potency [5] | Potency [6]

CCCC(=O)O[C@@H]1[C@@H]2[C@@H](OC(C)=O)[C@]3(C)C(=O)[C@H]4[C@@H](OC(C)=O)C(C)(C)C[C@H]4[C@]3(C)C(=O)[C@@]2(OC(C)=O)C[C@@H]1C
inactive: Potency [1] | Potency [2] | Potency [3] | Potency [4] | Potency [5] | Potency [6]

OC[C@H]1O[C@@H](O[C@H]2[C@H](OCCc3ccccc3)O[C@H](CO)[C@@H](O)[C@@H]2O)[C@H](O)[C@@H](O)[C@@H]1O
active: Potency [4] 10.3 µM
inactive: Potency [1] | Potency [2] | Potency [3] | Potency [5] | Potency [6]

CC1CCC2C(C(=O)O)=COC(O[C@@H]3O[C@H](CO)[C@@H](O)[C@H](O)[C@H]3O)C12 (stereo partly drawn)
inactive: Potency [1] | Potency [2] | Potency [3] | Potency [5] | Potency [6]
active: Potency [4] 5.85 µM

C=C(C(=O)OC)C1C(O)CC2(C)C(=O)CCC(O)(CO)C2C1O (stereo not drawn)
inactive: Potency [1] | Potency [2] | Potency [3] | Potency [4] | Potency [5] | Potency [6]

C=C1CCC2C(C)(C(=O)OC)CCCC2(C)C1CCC(C)CC(=O)O (stereo not drawn)
inactive: Potency [1] | Potency [2] | Potency [3] | Potency [4] | Potency [5] | Potency [6]

CC(C)NCC(C(=O)N1CCN(c2ncnc3c2C(C)CC3O)CC1)c1ccc(Cl)cc1 (stereo not drawn)
inactive: Potency [1] | Potency [2] | Potency [3] | Potency [4] | Potency [5] | Potency [6]
